Screens as filed in PubChem BioAssay.
HPGD inh – qHTS Assay for Inhibitors of HPGD (15-Hydroxyprostaglandin Dehydrogenase); Potency, µM, inactives show top-dose activity change, negative = inhibition, actives largely listed as inhibitors; hit rate 4.3% among 150,000; purified HPGD, NADH fluorescence kinetic, PGE2 substrate; 15-hydroxyprostaglandin dehydrogenase [NAD(+)] (Homo sapiens), P15428; AID 894, 2007; note: potency is the fitted concentration of half-maximal effect
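NADH formation kinetics: reaction with 30 uM PGE2 and 1 mM NAD+ (final), 20 nM enzyme, Tris-HCl pH 8 with Tween 20, after 15 min compound preincubation at room temperature. Fluorescence change, last versus first of five reads.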
PNC assembly inh – High Content Assay for Compounds that inhibit the Assembly of the Perinucleolar Compartment | PC3M PTB-GFP, PNC prevalence imaging, 16 h; stronger effect = lower value | activity change (PNC), negative = inhibition, % at 10 µM | hit rate 3.1% among 140,000;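 active = readout at or below -70, meaning at least 70% loss of cells showing the perinucleolar compartment, a nuclear body marking cancer cells; inconclusive = readout between -30 and a set limit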;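 note: plate controls were DMSO wells for no effect and camptothecin positive control wells for full effect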
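Read-out is percentage of cells bearing a perinucleolar compartment, from automated 20x imaging of fixed, Hoechst-stained PC3M PTB-GFP cells. Cells were seeded 4 h, then exposed 16 h to compound (23 nl of library stock) in duplicate plates.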
ALDH1A1 block – qHTS Assay for Inhibitors of Aldehyde Dehydrogenase 1 (ALDH1A1). Purified ALDH1A1, NADH fluorescence, propionaldehyde substrate. Potency, µM (series often up to 75.3 µM), inactives show at the top dose activity, negative = inhibition, most hits filed as inhibitors. hit rate 7.3% among 220,000. AID 1030, 2008;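 note: potency is the fitted concentration of half-maximal effect; plate controls were no enzyme wells and a reference inhibitor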
Target sequence (P00352 whole entry, looked up): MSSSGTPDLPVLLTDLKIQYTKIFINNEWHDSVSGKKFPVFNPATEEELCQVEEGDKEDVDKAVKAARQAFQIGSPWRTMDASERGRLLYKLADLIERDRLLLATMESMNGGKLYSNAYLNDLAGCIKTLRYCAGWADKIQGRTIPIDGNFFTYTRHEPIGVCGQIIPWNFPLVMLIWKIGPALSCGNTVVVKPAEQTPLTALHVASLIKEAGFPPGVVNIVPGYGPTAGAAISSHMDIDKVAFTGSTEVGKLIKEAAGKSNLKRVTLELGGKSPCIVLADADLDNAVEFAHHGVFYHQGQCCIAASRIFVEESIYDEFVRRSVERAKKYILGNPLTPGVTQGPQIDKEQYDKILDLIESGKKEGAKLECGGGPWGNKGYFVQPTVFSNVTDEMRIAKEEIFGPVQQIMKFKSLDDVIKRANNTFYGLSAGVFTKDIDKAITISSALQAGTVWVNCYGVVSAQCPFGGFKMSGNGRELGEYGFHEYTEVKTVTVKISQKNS
* marks the source's active call; other numbers are inactive results. In the library only some 11% were active in any assay of this set; here they are far more common. Unless noted, calls come from the whole dose curve; as a rule, active = well fitted inhibition curve with a large enough effect (not every such curve was filed as active); inconclusive = small, poorly fitted or top-dose-only effect, or another doubt; inactive = no such curve, though single readings can be large or run the other way. Unless noted, % is set by controls: 0 for no effect and ±100 for the full control effect.

`Cc1cc(C2C(C#N)=C(N)SC(N)=C2C#N)c(C)s1` gave HPGD inh 20µM*, PNC assembly inh 28.0 and ALDH1A1 block 25.1µM*.
`COc1ccc(N2C(=S)NC3CS(=O)(=O)CC32)cc1` (centres undefined) gave ALDH1A1 block 9.2%.
Screening CCn1c(=O)cc(SCC(=O)N2CCN(C)CC2)c2ccccc21 returned HPGD inh inconclusive, PNC assembly inh inconclusive and ALDH1A1 block -1.2%.
`CCc1cccc2c(C(=O)CCl)c[nH]c12` gave PNC assembly inh inconclusive and ALDH1A1 block 8.91µM*.
COc1ccc2c(c1)c(=O)oc1cc(OCC(=O)N3CCc4ccccc4C3)ccc12 was read as HPGD inh inconclusive, PNC assembly inh 8.2 and ALDH1A1 block inconclusive.
For CCCn1c(C)nc2c(NCc3ccccc3)nc(C)nc21 the results were HPGD inh -11.1% and ALDH1A1 block -5.4%.
For O=C1c2cccnc2C(O)N1Cc1ccccc1 (centres undefined) the results were HPGD inh 0.2%, PNC assembly inh 0.4 and ALDH1A1 block 2.1%.
`C=CCn1c(SCC(=O)NCCCC)nc2scc(-c3ccco3)c2c1=O` gave HPGD inh -21.8%, PNC assembly inh 31.4 and ALDH1A1 block 20µM*.
O=C(NCC1CCCO1)c1sc2cc(Cl)ccc2c1Cl (centres undefined) was read as HPGD inh 14.1µM*, PNC assembly inh inconclusive and ALDH1A1 block inconclusive.
CC(=O)c1ccc(NC(=O)CSCC(=O)Nc2ccc3ccccc3c2)cc1 was read as HPGD inh -12.3%, PNC assembly inh inconclusive and ALDH1A1 block inconclusive.
`CCCCC(=O)NC(=S)NNC(=O)CC#N` gave HPGD inh -21.4%, PNC assembly inh -29.5 and ALDH1A1 block 22.4µM*.
Screening O=C(O)CSc1nnc(Cn2nnc3ccccc32)n1CCc1ccccc1 returned HPGD inh inconclusive, PNC assembly inh inconclusive and ALDH1A1 block -5.6%.
Screening Cc1ccc(C(=O)NCC(=O)OCC(=O)Nc2cc(C)c(C)cc2[N+](=O)[O-])cc1 returned HPGD inh -12.9%, PNC assembly inh -18.7 and ALDH1A1 block -9.2%.
For Cc1ccc(S(=O)(=O)NC2c3cccc4cccc(c34)C2Sc2ncccn2)cc1 (centres undefined) the results were HPGD inh -13.2%, PNC assembly inh inconclusive and ALDH1A1 block inconclusive.
`CCN(CC)S(=O)(=O)c1ccc(Cc2ncc(C(F)(F)F)cc2Cl)s1` gave HPGD inh -17.5%, PNC assembly inh 34.4 and ALDH1A1 block inconclusive.
For CCOC(=O)CN(C(=O)CSc1nnc(CNc2ccc(F)cc2)n1CC)c1ccc(F)cc1 the results were HPGD inh -5.2%, PNC assembly inh -8.7 and ALDH1A1 block -4.6%.
Screening CCCCC(=O)Nc1nnn(CCC)n1 returned HPGD inh 5.5%, PNC assembly inh 24.0 and ALDH1A1 block 12.3%.
Screening O=C1CCCC2=C1C(c1ccncc1)Nc1ccccc1N2 (centres undefined) returned HPGD inh -11.0%, PNC assembly inh -25.6 and ALDH1A1 block 2.9%.
CC(C)CC(=O)/C=C/n1c(=S)oc2ccccc21 was read as HPGD inh -19.2%, PNC assembly inh 54.4 and ALDH1A1 block inconclusive.
COc1ccc(CC(=O)OCC(=O)Nc2cccc(Cl)c2)cc1 was read as ALDH1A1 block 2.1%.
COC(=O)NC(/C(C(=O)OC)=C(\C)NCc1ccccc1)c1ccc2ccccc2c1 (centres undefined) was read as ALDH1A1 block 3.55µM*.
For CCn1cc(C(=O)NCC2CCCO2)c(=O)c2cc(S(=O)(=O)N3CCCCCC3)ccc21 (centres undefined) the results were HPGD inh -11.7%, PNC assembly inh -8.5 and ALDH1A1 block 4.47µM*.
`CC1CCCN(C(=O)c2ccc3c(=O)n(Cc4ccc5c(c4)OCO5)c(=S)[nH]c3c2)C1` (centres undefined) gave HPGD inh 5.01µM*, PNC assembly inh 5.7 and ALDH1A1 block 10µM*.
O=C(Cn1ncc2c1-c1ccccc1OC2)N1CCc2ccccc21 was read as HPGD inh -3.1%, PNC assembly inh 40.3 and ALDH1A1 block 0.0%.
Screening COc1cc(OC)cc(C(=O)NCC2CCCO2)c1 (centres undefined) returned HPGD inh 25.1µM*, PNC assembly inh -4.4 and ALDH1A1 block -2.1%.
For O=C(c1ccccc1)N1CCc2ccccc21 the results were HPGD inh 28.2µM*, PNC assembly inh -0.4 and ALDH1A1 block inconclusive.
Screening Cc1ccccc1C1C(C#N)=C2N=C(N)c3c(sc4c3CCCCC4)N2C2=C1C(=O)CCC2 (centres undefined) returned HPGD inh -11.5%, PNC assembly inh 34.9 and ALDH1A1 block 2.24µM*.
For CN(C)CCCOC(=O)COc1ccc(C(C)(C)C)cc1 the results were HPGD inh -0.9%, PNC assembly inh 23.3 and ALDH1A1 block -4.4%.
COC(=O)c1ccc(NC(=O)Cc2ccc(F)cc2)cc1 was read as ALDH1A1 block 3.5%.
`Cc1ccc([N+](=O)[O-])cc1NC(=O)c1ccc(-c2ccccc2)cc1` gave HPGD inh -13.7%, PNC assembly inh -28.4 and ALDH1A1 block 15.2%.
